# In PubChem BioAssay (NCI):
# Compounds without any hit were thinned out: in the full panel of roughly 79,000, 15% have a hit. A number with no mark means an inactive call. The source made the active and inactive calls. Cut-off read from the data, not from the text of the source: active = growth inhibition above about 70%; inactive = the rest.
# What was measured:
# [1] = NCI Yeast Anticancer Drug Screen. Data for the wt1 strain (AID 149);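 note: 0% = growth of vehicle-treated wt1 cultures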; conditions: S. cerevisiae wt1 strain (SPY 50644) growth inhibition, stronger effect = higher value
# How it was run: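 Readout: yeast growth inhibition, normalised to vehicle controls, in the wt1 strain exposed to test compounds.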
# [2] = NCI Yeast Anticancer Drug Screen. Data for the rad50EPP+ strain (AID 151);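 note: 0% = growth of vehicle-treated control cultures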; conditions: S. cerevisiae rad50 mutant strain, stronger effect = higher value
# How it was run: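 Yeast strain carrying rad50 alteration (rad50EPP+) exposed to compounds; growth inhibition measured relative to vehicle-treated controls.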
# [3] = NCI Yeast Anticancer Drug Screen. Data for the rad50 strain (AID 155);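 note: 0% = growth of vehicle-only cultures of the same strain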; conditions: S. cerevisiae rad50 strain growth inhibition, stronger effect = higher value
# How it was run: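 Compounds were tested on a yeast strain with an engineered DNA damage repair alteration; the reported value is growth inhibition normalised to vehicle treatment.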
# [4] = NCI Yeast Anticancer Drug Screen. Data for the mec2-1 strain (AID 157); conditions: S. cerevisiae mec2-1 strain, stronger effect = higher value
# How it was run: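 mec2-1 yeast strain, carrying an alteration in DNA damage repair or cell cycle control, was exposed to compounds; growth inhibition was measured relative to vehicle-treated controls.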
# [5] = NCI Yeast Anticancer Drug Screen. Data for the rad14 strain (AID 159);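 note: 0% = growth of vehicle-treated control cultures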; conditions: S. cerevisiae rad14 strain growth inhibition, stronger effect = higher value
# How it was run: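 Compound-treated yeast with a defined DNA-repair lesion; growth inhibition normalised to vehicle-treated cultures.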
# [6] = NCI Yeast Anticancer Drug Screen. Data for the sgs1 mgt1 strain (AID 161);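 note: 0% = growth of cultures given vehicle only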; conditions: S. cerevisiae sgs1 mgt1 strain, stronger effect = higher value
# How it was run: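 Yeast cells carrying a defined DNA-repair defect were exposed to test compounds. Growth inhibition was measured relative to vehicle-treated controls.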
# [7] = NCI Yeast Anticancer Drug Screen. Data for the cln2 rad14 strain (AID 165);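 note: 0% = growth equal to vehicle treated cultures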; conditions: S. cerevisiae cln2 rad14 strain, stronger effect = higher value
# How it was run: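 Yeast carrying cln2 and rad14 alterations (cell cycle control and DNA damage repair) were exposed to compounds. Growth inhibition was measured against vehicle-treated controls.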
# [8] = NCI Yeast Anticancer Drug Screen. Data for the bub3 strain (AID 167); conditions: S. cerevisiae bub3 mutant strain, stronger effect = higher value
# How it was run: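 Growth of a checkpoint-deficient yeast mutant is measured after compound exposure. Values represent inhibition relative to vehicle.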
# [9] = NCI Yeast Anticancer Drug Screen. Data for the wt2 strain (AID 169);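 note: 0% = growth of vehicle-treated yeast cultures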; conditions: S. cerevisiae wt2 strain growth inhibition, stronger effect = higher value
# How it was run: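 Yeast cells were exposed to test compounds, and growth inhibition was measured relative to vehicle-treated controls.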
# [10] = NCI Yeast Anticancer Drug Screen. Data for the mlh1 strain (AID 171);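 note: 0% = growth of vehicle-treated control cultures of the same strain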; conditions: S. cerevisiae mlh1 strain growth inhibition, stronger effect = higher value
# How it was run: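 Yeast carrying a defined genetic alteration in DNA damage repair or cell cycle control were exposed to test compounds. Growth inhibition was measured relative to vehicle-treated controls.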
# [11] = NCI Yeast Anticancer Drug Screen. Data for the sgs1 strain (AID 173);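 note: 0% = growth of vehicle-only control cultures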; conditions: S. cerevisiae sgs1 mutant, stronger effect = higher value
# How it was run: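 Yeast mutant strains carrying defined defects in DNA damage repair or cell cycle control were exposed to test compounds. Growth inhibition was scored against vehicle-treated controls.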
# [12] = NCI Yeast Anticancer Drug Screen. Data for the mlh1 rad18 strain (AID 175); conditions: S. cerevisiae mlh1 rad18 strain growth inhibition, stronger effect = higher value
# How it was run: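 Growth inhibition of the yeast strain was measured after compound exposure and expressed relative to vehicle-treated controls. The strain carries defined defects in DNA damage repair.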
# [13] = NCI Yeast Anticancer Drug Screen. Data for the rad18 strain (AID 177); conditions: S. cerevisiae rad18 mutant growth inhibition, stronger effect = higher value
# How it was run: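 Yeast carrying a defined DNA damage repair alteration were exposed to compounds. Growth inhibition was expressed relative to vehicle-treated controls.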
# [14] = at 5.0 µM (retest, dose inferred, filed as 0.5)
# [15] = at 50.0 µM (retest, dose inferred, filed as 5.0)
smiles,measurement,setting,value
CN(NC(=O)/C(=C/C=C/c1ccccc1)NC(=O)c1ccccc1)C1=C(Cl)C(=O)[N+](c2ccccc2)=CC1,growth inhibition,[1]; at 1.2 µM,0%
same,growth inhibition,[1]; at 3.7 µM,2%
same,growth inhibition,[1]; at 11.0 µM,15%
same,growth inhibition,[1]; at 33.0 µM,38%
same,growth inhibition,[1]; at 100.0 µM,40%
same,growth inhibition,[2]; at 1.2 µM,1%
same,growth inhibition,[2]; at 3.7 µM,7%
same,growth inhibition,[2]; at 11.0 µM,37%
same,growth inhibition,[2]; at 33.0 µM,69%
same,growth inhibition,[2]; at 100.0 µM,79% (active)
same,growth inhibition,[3]; at 1.2 µM,-4%
same,growth inhibition,[3]; at 3.7 µM,-1%
same,growth inhibition,[3]; [14],-3%
same,growth inhibition,[3]; at 11.0 µM,34%
same,growth inhibition,[3]; at 33.0 µM,63%
same,growth inhibition,[3]; [15],30%
same,growth inhibition,[3]; at 50.0 µM,58.1%
same,growth inhibition,[3]; at 100.0 µM,67%
same,growth inhibition,[4]; at 1.2 µM,0%
same,growth inhibition,[4]; at 3.7 µM,6%
same,growth inhibition,[4]; [14],-12%
same,growth inhibition,[4]; at 11.0 µM,16%
same,growth inhibition,[4]; at 33.0 µM,37%
same,growth inhibition,[4]; [15],2%
same,growth inhibition,[4]; at 50.0 µM,35.2%
same,growth inhibition,[4]; at 100.0 µM,49%
same,growth inhibition,[5]; at 1.2 µM,-1%
same,growth inhibition,[5]; at 3.7 µM,-4%
same,growth inhibition,[5]; at 11.0 µM,2%
same,growth inhibition,[5]; at 33.0 µM,13%
same,growth inhibition,[5]; at 100.0 µM,29%
same,growth inhibition,[6]; [14],-6%
same,growth inhibition,[6]; [15],8%
same,growth inhibition,[6]; at 50.0 µM,79.8% (active)
same,growth inhibition,[7]; [14],30%
same,growth inhibition,[7]; [15],35%
same,growth inhibition,[7]; at 50.0 µM,15.8%
same,growth inhibition,[8]; at 1.2 µM,1%
same,growth inhibition,[8]; at 3.7 µM,11%
same,growth inhibition,[8]; [14],-5%
same,growth inhibition,[8]; at 11.0 µM,33%
same,growth inhibition,[8]; at 33.0 µM,53%
same,growth inhibition,[8]; [15],72% (active)
same,growth inhibition,[8]; at 50.0 µM,70.4% (active)
same,growth inhibition,[8]; at 100.0 µM,49%
same,growth inhibition,[9]; at 1.2 µM,-3%
same,growth inhibition,[9]; at 3.7 µM,0%
same,growth inhibition,[9]; at 11.0 µM,19%
same,growth inhibition,[9]; at 33.0 µM,42%
same,growth inhibition,[9]; at 100.0 µM,43%
same,growth inhibition,[10]; at 1.2 µM,2%
same,growth inhibition,[10]; at 3.7 µM,8%
same,growth inhibition,[10]; at 11.0 µM,37%
same,growth inhibition,[10]; at 33.0 µM,61%
same,growth inhibition,[10]; at 100.0 µM,63%
same,growth inhibition,[11]; at 1.2 µM,1%
same,growth inhibition,[11]; at 3.7 µM,5%
same,growth inhibition,[11]; at 11.0 µM,27%
same,growth inhibition,[11]; at 33.0 µM,70% (active)
same,growth inhibition,[11]; at 100.0 µM,69%
same,growth inhibition,[12]; [14],-2%
same,growth inhibition,[12]; [15],18%
same,growth inhibition,[12]; at 50.0 µM,84.4% (active)
same,growth inhibition,[13]; at 1.2 µM,1%
same,growth inhibition,[13]; at 3.7 µM,26%
same,growth inhibition,[13]; at 11.0 µM,77% (active)
same,growth inhibition,[13]; at 33.0 µM,90% (active)
same,growth inhibition,[13]; at 100.0 µM,87% (active)
